Source: the supplement of paper PMC11732987, “Enantioselective OTUD7B fragment discovery through chemoproteomics screening and high-throughput optimisation” (Communications Chemistry, 2025)

Key:
Assay in all cases: log2 ratio of Biotin-Ahx-Ub-VS probe labelling (fragment/DMSO); higher = less target engagement (more negative = stronger competition), active = hit call of the paper (q ≤ 0.05, log2 ratio ≤ -1)
Conditions in all cases: compound concentration: 200 uM; treatment time: 3 h
USP34 = USP34 (UniProt Q70CQ2)
How it was run: (§1)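 Labelled DUBs were enriched with NeutrAvidin, digested with LysC and trypsin, and run by diaPASEF LC-MS/MS. The labelling used Biotin-Ahx-Ub-VS at 0.5 µM final for 1 h on HEK293T lysate (495 µg per sample) previously treated in triplicate with fragment at 200 µM or vehicle for 3 h. Values are average log2 fragment/vehicle ratios by unpaired t-test on global-median-normalised Spectronaut quantities of proteins with ≥2 unique peptides.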

USP36 = molecular target: T1, USP36 (UniProt Q9P275)
T1 sequence (whole entry): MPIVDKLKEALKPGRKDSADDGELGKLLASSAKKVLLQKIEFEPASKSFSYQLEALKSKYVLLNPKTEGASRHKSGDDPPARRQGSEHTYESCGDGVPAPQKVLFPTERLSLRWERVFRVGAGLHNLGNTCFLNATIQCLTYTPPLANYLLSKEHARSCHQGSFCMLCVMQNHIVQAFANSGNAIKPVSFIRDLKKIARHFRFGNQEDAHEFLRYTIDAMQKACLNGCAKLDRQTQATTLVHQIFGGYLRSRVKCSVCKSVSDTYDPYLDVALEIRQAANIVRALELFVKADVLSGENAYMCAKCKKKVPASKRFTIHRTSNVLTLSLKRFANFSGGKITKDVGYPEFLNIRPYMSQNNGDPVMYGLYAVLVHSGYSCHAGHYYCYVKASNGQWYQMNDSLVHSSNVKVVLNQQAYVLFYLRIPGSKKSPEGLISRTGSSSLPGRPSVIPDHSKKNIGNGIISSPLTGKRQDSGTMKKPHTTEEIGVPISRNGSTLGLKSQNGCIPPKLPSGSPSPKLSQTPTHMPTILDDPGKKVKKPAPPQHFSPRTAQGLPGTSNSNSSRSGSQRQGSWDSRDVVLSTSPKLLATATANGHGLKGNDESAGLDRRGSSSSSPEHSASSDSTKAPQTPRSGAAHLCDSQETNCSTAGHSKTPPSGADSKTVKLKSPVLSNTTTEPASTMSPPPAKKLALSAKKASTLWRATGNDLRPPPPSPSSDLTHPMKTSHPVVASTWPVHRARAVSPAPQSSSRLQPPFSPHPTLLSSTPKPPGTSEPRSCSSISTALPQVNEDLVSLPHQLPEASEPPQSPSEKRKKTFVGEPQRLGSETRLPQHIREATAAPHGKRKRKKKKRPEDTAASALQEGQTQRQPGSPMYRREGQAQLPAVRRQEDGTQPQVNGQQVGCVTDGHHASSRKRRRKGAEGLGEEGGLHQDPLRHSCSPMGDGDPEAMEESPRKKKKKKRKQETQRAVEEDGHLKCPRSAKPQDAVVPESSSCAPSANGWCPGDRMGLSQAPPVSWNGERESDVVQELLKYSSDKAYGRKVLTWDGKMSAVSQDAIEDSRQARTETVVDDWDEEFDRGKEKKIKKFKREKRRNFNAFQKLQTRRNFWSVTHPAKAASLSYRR
How it was run: as §1

USP38 = molecular target: T2, USP38 (UniProt Q8NB14)
T2 sequence (whole entry): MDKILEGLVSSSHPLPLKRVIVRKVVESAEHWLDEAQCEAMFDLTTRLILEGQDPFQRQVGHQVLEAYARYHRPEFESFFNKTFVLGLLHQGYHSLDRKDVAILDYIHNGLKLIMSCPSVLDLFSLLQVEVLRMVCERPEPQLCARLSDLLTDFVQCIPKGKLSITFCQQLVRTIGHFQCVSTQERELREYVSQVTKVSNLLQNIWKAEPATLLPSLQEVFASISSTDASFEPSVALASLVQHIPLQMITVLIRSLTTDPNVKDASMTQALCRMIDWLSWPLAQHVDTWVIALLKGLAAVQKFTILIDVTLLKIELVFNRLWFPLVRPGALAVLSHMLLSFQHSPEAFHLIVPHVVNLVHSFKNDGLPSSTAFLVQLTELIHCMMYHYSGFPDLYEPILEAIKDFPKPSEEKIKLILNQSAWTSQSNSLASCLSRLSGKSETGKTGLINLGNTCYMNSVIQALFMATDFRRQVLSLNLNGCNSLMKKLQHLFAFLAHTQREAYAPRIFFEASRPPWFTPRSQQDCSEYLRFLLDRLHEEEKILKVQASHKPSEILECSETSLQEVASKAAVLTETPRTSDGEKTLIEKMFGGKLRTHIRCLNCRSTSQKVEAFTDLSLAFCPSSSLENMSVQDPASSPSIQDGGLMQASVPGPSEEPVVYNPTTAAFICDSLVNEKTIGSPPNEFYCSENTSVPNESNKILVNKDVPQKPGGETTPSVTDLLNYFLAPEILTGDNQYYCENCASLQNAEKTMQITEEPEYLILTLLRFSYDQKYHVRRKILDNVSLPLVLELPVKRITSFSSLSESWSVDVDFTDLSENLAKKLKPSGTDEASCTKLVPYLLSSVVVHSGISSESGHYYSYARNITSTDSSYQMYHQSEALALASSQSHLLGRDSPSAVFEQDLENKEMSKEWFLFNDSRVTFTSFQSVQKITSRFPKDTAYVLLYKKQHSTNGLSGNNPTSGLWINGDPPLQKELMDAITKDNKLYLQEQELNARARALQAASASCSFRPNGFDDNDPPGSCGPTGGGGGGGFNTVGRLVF
How it was run: as §1

USP39 = molecular target: T3, USP39 (UniProt Q53GS9)
T3 sequence (whole entry): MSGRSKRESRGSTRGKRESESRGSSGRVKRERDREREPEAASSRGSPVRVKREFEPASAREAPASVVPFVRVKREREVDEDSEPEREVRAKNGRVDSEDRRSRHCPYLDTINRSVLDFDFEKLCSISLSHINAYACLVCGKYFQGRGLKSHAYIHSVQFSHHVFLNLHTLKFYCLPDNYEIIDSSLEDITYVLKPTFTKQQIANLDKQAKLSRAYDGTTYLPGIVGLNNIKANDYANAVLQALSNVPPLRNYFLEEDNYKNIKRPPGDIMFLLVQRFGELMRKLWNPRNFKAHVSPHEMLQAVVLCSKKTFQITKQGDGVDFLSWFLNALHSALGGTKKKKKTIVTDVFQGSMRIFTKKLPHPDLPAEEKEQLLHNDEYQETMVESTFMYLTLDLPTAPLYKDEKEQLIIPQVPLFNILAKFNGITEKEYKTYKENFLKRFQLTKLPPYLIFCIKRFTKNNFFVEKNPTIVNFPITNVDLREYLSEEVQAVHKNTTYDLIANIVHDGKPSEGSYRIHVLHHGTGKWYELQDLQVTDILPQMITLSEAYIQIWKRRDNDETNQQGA
How it was run: as §1

USP4 = molecular target: T4, USP4 (UniProt Q13107)
T4 sequence (whole entry): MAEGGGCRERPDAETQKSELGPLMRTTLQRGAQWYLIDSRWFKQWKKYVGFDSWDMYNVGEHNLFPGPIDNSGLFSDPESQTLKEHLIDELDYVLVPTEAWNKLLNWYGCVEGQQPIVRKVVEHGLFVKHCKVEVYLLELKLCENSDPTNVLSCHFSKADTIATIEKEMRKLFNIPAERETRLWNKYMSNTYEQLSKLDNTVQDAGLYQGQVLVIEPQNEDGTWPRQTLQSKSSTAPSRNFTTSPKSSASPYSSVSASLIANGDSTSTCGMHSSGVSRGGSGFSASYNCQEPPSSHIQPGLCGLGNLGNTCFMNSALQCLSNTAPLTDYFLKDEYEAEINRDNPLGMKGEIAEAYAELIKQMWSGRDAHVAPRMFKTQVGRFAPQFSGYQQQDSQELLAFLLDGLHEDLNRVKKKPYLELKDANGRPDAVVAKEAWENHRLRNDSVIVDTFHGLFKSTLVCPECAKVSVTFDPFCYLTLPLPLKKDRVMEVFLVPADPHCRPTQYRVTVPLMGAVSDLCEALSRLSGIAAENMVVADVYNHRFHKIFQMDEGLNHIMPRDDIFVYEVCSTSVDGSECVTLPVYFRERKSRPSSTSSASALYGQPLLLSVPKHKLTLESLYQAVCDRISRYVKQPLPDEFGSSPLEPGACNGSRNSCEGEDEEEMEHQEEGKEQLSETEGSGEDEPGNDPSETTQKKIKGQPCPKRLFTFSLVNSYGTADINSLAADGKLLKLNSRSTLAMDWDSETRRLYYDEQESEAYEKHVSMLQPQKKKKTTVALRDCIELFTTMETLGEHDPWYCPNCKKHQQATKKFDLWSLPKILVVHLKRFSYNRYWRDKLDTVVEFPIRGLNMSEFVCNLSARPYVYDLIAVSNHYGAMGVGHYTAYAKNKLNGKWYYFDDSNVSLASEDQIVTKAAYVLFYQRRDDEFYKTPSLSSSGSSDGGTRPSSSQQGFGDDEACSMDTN
How it was run: as §1

Measured: log2 ratio of Biotin-Ahx-Ub-VS probe labelling

Chain of USP34 (Q70CQ2 whole entry, the tested form may be a part): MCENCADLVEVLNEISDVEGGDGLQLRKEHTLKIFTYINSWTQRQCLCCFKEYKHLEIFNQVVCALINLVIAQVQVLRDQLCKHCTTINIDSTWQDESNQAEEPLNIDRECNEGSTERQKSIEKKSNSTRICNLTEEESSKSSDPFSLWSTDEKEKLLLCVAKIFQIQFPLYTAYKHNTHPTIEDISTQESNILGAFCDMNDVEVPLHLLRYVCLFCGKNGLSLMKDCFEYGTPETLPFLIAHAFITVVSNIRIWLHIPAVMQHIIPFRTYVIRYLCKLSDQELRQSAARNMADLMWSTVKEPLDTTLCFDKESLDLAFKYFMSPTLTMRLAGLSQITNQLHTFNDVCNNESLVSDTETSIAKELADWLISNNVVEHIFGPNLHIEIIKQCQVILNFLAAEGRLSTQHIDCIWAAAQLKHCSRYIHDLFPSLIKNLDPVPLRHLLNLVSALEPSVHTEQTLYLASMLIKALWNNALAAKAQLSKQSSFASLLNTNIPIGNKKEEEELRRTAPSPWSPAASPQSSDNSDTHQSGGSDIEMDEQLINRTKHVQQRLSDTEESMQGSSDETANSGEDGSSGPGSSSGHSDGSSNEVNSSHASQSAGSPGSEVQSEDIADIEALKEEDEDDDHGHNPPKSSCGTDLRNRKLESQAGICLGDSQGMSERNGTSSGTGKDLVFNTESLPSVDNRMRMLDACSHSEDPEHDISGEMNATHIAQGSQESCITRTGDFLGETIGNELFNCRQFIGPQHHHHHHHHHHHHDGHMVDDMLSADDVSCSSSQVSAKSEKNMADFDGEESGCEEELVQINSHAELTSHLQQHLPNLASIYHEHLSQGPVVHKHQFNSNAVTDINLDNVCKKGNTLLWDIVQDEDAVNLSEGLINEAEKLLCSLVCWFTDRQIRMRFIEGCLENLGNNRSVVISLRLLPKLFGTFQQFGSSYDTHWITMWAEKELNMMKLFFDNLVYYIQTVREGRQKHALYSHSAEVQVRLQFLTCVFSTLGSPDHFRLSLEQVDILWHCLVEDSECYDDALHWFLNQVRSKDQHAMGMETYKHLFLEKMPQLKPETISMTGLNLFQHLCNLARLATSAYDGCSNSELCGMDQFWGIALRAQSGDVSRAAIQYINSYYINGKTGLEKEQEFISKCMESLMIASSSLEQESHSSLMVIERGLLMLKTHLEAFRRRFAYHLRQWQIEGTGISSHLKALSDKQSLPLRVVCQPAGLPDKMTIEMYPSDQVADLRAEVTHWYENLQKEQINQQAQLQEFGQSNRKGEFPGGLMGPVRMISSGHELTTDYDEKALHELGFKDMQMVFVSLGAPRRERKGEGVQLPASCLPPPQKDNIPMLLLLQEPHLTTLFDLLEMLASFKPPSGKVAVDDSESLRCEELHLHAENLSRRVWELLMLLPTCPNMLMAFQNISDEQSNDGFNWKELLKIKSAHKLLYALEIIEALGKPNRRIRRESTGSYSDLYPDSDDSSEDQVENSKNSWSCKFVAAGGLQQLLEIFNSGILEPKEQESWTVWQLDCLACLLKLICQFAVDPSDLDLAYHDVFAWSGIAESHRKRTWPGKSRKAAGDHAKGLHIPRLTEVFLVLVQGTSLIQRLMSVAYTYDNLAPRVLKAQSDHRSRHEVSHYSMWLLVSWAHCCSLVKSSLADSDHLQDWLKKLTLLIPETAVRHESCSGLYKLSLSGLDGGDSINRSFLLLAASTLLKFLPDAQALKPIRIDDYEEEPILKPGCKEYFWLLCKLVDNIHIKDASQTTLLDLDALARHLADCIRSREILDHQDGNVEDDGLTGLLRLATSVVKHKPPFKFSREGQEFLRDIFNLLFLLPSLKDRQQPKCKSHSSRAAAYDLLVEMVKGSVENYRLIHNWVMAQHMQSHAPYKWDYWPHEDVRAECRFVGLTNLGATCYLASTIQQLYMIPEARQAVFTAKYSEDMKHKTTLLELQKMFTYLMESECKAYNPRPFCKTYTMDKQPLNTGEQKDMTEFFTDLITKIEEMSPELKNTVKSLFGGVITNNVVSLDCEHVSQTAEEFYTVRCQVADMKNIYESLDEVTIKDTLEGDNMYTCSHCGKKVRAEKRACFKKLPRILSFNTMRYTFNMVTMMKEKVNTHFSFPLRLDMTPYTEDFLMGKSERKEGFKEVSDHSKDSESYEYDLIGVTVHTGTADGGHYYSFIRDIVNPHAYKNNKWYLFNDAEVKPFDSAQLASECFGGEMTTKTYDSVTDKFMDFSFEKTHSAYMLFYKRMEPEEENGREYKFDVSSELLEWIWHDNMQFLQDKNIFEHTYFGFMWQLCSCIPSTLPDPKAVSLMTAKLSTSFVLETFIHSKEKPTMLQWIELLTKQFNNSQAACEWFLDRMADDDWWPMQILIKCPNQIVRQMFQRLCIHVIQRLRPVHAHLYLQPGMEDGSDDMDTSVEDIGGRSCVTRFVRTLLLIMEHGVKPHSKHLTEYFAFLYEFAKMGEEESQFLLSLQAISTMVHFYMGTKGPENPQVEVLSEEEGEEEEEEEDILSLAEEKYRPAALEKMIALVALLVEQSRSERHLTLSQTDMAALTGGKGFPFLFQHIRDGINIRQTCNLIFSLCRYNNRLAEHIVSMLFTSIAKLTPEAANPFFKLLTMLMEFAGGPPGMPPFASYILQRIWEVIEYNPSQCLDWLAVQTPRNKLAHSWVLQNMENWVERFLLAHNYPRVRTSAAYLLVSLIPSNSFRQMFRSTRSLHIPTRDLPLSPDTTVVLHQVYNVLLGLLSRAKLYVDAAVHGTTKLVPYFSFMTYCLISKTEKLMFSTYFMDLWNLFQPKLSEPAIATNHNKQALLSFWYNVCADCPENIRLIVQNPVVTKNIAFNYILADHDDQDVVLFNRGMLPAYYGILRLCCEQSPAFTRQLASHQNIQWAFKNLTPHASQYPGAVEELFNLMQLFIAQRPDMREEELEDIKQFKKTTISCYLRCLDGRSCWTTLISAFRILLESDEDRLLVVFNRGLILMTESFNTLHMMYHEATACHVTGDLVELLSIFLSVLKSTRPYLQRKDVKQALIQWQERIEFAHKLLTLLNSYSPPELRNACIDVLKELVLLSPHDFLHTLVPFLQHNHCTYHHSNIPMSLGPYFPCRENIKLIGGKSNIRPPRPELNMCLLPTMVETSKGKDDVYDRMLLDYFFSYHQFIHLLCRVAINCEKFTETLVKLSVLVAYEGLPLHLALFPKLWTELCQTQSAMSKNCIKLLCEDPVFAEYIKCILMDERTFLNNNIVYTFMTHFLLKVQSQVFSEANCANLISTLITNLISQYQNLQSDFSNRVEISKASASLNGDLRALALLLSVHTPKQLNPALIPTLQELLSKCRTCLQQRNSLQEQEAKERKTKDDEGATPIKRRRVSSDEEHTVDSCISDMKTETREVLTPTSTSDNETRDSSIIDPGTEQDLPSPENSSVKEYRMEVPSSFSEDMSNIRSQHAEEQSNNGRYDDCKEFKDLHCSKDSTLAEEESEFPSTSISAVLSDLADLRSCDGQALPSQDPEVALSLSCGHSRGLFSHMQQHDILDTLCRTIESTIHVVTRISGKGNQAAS

Cl.O=C(CCl)NC1(c2ncccn2)CCC1
inactive: USP34 0.0452 | USP36 0.109 | USP38 0.0726 | USP39 0.133 | USP4 0.0299
